Experimental data reported in PubChem BioAssay.
“And” between values parts separate entries of the source, which are not always exact repeats. Equal values may be shown once. The source made the active and inactive calls.

Tested on: not listed separately
Assay: blood-stage malaria parasite viability loss – strain 3D7, DAPI fluorescence, 100 nL, primary screen (AID 1184);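 further: parasites grown inside human red blood cells in medium with human serum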
Settings: P. falciparum 3D7 growth, 3 d, higher = more signal

**Q.** Which z-score does the source give for `c1ccc(-c2cc3c(nc2-c2ccccc2)CCNC3)cc1` here?
**A.** -0.295

**Q.** With `COC(=O)[C@@]1(Cc2ccccc2)[C@H]2c3cc(C(=O)N(C)C)n(C)c3C[C@H]2CN1C(=O)c1ccccc1` as the compound, how does the z-score read?
**A.** -0.731

**Q.** With `O=P(c1ccccc1)(c1ccccc1)N1CC2(CC2)CC(O)(c2ccccc2)C1` (stereo unspecified) as the compound, how does the z-score read?
**A.** 0.45

**Q.** For `COC(=O)[C@@]1(Cc2ccccc2)[C@H]2c3cc(C(=O)N(C)C)[nH]c3C[C@H]2CN1C(=O)c1ccccc1`, which z-score is on record?
**A.** 0.747

**Q.** With `COC(=O)C1(C)C=C2C(=C(C)C(=O)C2C)CN1` (stereo unspecified) as the compound, how does the z-score read?
**A.** -1.06

**Q.** Which z-score does the source give for `C[C@@H]1Cc2c(cnc3c2CN(C)CC3)CO1` here?
**A.** -0.0396

**Q.** With `COC(=O)[C@H]1[C@H](c2ccccc2)C(=O)[C@]2(O)c3ccccc3O[C@@]12c1ccccc1` as the compound, how does the z-score read?
**A.** 0.332

**Q.** With `CCCc1cc2c(n1CCO)C(C)C1CN(C(=O)c3ccccc3)C(C)(C(=O)OC)C21` (stereo unspecified) as the compound, how does the z-score read?
**A.** 0.119

**Q.** For `C[C@H]1O[C@H]2C3=C(C(=O)[C@@H]4O[C@@H]4[C@@H]3O)[C@@H]1[C@@H]1[C@@H](C)OC=C3[C@@H](O)[C@H]4O[C@H]4C(=O)[C@]312`, which z-score is on record?
**A.** -1.58

**Q.** For `CC1N(P(=O)(c2ccccc2)c2ccccc2)CC(O)(c2ccccc2)CC12CC2` (stereo unspecified), which z-score is on record?
**A.** 0.2 and -0.527

**Q.** Which z-score does the source give for `CCCc1cc2c(n1Cc1cccc(Cl)c1)C(C)C1CN(C(=O)c3ccccc3)C(C)(C(=O)OC)C21` (stereo unspecified) here?
**A.** -0.413

Target: Homeobox protein Hox-A13 (Mus musculus) (UniProt Q62424)
Sequence (Q62424 whole entry, looked up): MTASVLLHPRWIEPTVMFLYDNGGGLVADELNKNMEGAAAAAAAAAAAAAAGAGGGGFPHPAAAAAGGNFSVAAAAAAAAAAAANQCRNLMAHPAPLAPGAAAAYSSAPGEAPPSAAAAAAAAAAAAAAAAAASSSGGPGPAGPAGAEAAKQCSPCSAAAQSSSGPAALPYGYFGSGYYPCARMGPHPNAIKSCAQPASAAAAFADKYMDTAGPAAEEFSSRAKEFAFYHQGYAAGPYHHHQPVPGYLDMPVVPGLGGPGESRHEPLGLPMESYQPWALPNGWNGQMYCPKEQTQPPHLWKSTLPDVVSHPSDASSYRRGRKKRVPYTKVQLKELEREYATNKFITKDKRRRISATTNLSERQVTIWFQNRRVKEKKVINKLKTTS
Assay: disruptors of Hoxa13 oligonucleotide interaction – biochemical, fluorescence polarization, labeled oligonucleotide, primary screen (AID 1185)
Settings: Hoxa13:DNA binding, 15 min; higher = more signal, called active from +8 up or from −8 down unless noted

**Q.** For `COC(=O)NCC=Cc1nc(CCC=CC(=O)O[C@H]2CC3CC(=O)O[C@@H](C=CCC(C)C)C[C@@H]4CC[C@H](C)[C@@H](C[C@@H](OC)C[C@H](C2)O3)O4)co1`, which z-score is on record?
**A.** -2.54 (inactive)

**Q.** For `CN1CCC(c2ccc(CO)cc2)=CC1c1cccs1` (stereo unspecified), which z-score is on record?
**A.** -4.11 (inactive)

**Q.** Which z-score does the source give for `CCOC(=O)[C@H]1CC=C2C(=O)Oc3ccccc3[C@@H]21` here?
**A.** -2.72 (inactive)

**Q.** For `CCCc1cc2c(n1Cc1ccc(C)cc1)C(C)C1CN(C(=O)c3ccccc3)C(C)(C(=O)OC)C21` (stereo unspecified), which z-score is on record?
**A.** -2.8 (inactive)

**Q.** For `CN1CCc2nc(CO)c(CO)cc2C1`, which z-score is on record?
**A.** -0.184 (inactive)

**Q.** For `CCc1cc2c(nc1CC)CCN(CCC(C)=NOC)C2`, which z-score is on record?
**A.** -3.29 (inactive)

**Q.** For `C[C@@H]1OC=C2[C@@H](O)[C@H]3O[C@H]3C(=O)[C@]23[C@H]1[C@H]1C2=C([C@@H](O)[C@H]4O[C@H]4C2=O)[C@@H]3O[C@@H]1C`, which z-score is on record?
**A.** -0.299 (inactive)

**Q.** For `COC(=O)[C@H]1[C@@H](O)[C@@]2(O)c3c(OC)cc(OC)cc3O[C@@]2(c2ccc(OC)cc2)[C@@H]1c1ccccc1`, which z-score is on record?
**A.** -0.0317 (inactive)

**Q.** Which z-score does the source give for `CCOC(=O)[C@H]1CC=C2C(=O)Oc3ccc(Br)cc3[C@@H]21` here?
**A.** -6.05 (inactive)

**Q.** Which z-score does the source give for `COC(=O)[C@H]1C(=O)c2ccccc2O[C@@](C(=O)OC)(c2ccccc2)[C@@H]1c1ccccc1` here?
**A.** -0.6 (inactive)

**Q.** For `OCc1ccc(C2=CC(c3cccs3)N(Cc3cccc(OC(F)(F)F)c3)CC2)cc1` (stereo unspecified), which z-score is on record?
**A.** -1.91 (inactive)

**Q.** With `CCCC=C(CCC)[C@@H](NP(=O)(c1ccccc1)c1ccccc1)c1ccccc1` as the compound, how does the z-score read?
**A.** -1.64 (inactive)

**Q.** Which z-score does the source give for `C=C(CC1(C(C)NP(=O)(c2ccccc2)c2ccccc2)CC1)c1ccccc1` (stereo unspecified) here?
**A.** -5.49 (inactive)

**Q.** With `CCCC[C@@H]1C[C@H]1[C@@H](NP(=O)(c1ccccc1)c1ccccc1)c1ccc(Cl)cc1` as the compound, how does the z-score read?
**A.** -2.17 (inactive)

**Q.** With `c1ccc(-c2cc3c(nc2-c2ccccc2)CCNC3)cc1` as the compound, how does the z-score read?
**A.** -0.372 (inactive)

**Q.** With `COC(=O)[C@@]1(Cc2ccccc2)[C@H]2c3cc(C(=O)N(C)C)n(C)c3C[C@H]2CN1C(=O)c1ccccc1` as the compound, how does the z-score read?
**A.** -6.38 (inactive)

**Q.** Which z-score does the source give for `O=P(c1ccccc1)(c1ccccc1)N1CC2(CC2)CC(O)(c2ccccc2)C1` (stereo unspecified) here?
**A.** -2.7 (inactive)

**Q.** For `COC(=O)[C@@]1(Cc2ccccc2)[C@H]2c3cc(C(=O)N(C)C)[nH]c3C[C@H]2CN1C(=O)c1ccccc1`, which z-score is on record?
**A.** -3.47 (inactive)

**Q.** For `COC(=O)C1(C)C=C2C(=C(C)C(=O)C2C)CN1` (stereo unspecified), which z-score is on record?
**A.** -3.26 (inactive)

**Q.** For `C[C@@H]1Cc2c(cnc3c2CN(C)CC3)CO1`, which z-score is on record?
**A.** -2.8 (inactive)

**Q.** For `COC(=O)[C@H]1[C@H](c2ccccc2)C(=O)[C@]2(O)c3ccccc3O[C@@]12c1ccccc1`, which z-score is on record?
**A.** -0.116 (inactive)

**Q.** Which z-score does the source give for `CCCc1cc2c(n1CCO)C(C)C1CN(C(=O)c3ccccc3)C(C)(C(=O)OC)C21` (stereo unspecified) here?
**A.** -4.02 (inactive)

**Q.** For `C[C@H]1O[C@H]2C3=C(C(=O)[C@@H]4O[C@@H]4[C@@H]3O)[C@@H]1[C@@H]1[C@@H](C)OC=C3[C@@H](O)[C@H]4O[C@H]4C(=O)[C@]312`, which z-score is on record?
**A.** -0.276 (inactive)

**Q.** For `CC1N(P(=O)(c2ccccc2)c2ccccc2)CC(O)(c2ccccc2)CC12CC2` (stereo unspecified), which z-score is on record?
**A.** -3.23 (inactive) and -3.55 (inactive)

**Q.** With `CCCc1cc2c(n1Cc1cccc(Cl)c1)C(C)C1CN(C(=O)c3ccccc3)C(C)(C(=O)OC)C21` (stereo unspecified) as the compound, how does the z-score read?
**A.** -5.79 (inactive)
